From PMC4336329 (PLoS ONE, 2015)
Out of some 310,000 compounds screened, about 14,000 (4.5%) showed an effect of 50% or more. The effect is printed as a negative number. Shown is part of a subset that was picked to be rich in strong results.

Biological target: human ether-à-go-go-related gene (hERG) potassium channel (human, UniProt Q12809)
Assay: primary screen, population patch clamp on CHO cells stably expressing hERG; higher = less effect of the substance
Procedure: Briefly, Chinese hamster ovary (CHO) cells stably expressing the hERG channel were dislodged from tissue culture flasks and dispensed into PPC plates. […] During the recording, background leak currents were estimated by a 100 ms step to -80 mV from an initial holding potential of -70 mV and subtracted from the subsequent current measurement. The campaign was conducted in two phases using slight differences in recording protocol. In the first phase, the initial voltage pulse used a 100 ms step to -30 mV from a holding potential of -70 mV, a 2 s conditioning step to +25 mV, and a 2 s test step to -30 mV. During the second phase of the screen, the potential during the conditioning step was raised to +45 mV. In both phases of the campaign, a secondary voltage pulse was applied using the same parameters as the second phase initial pulse. The initial and secondary pulses were applied in the absence of compound, and upon application of 1 μM and 10 μM test concentrations. […]
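Note: peak tail current of the secondary pulse compared with the same well before compound.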

human ether-à-go-go-related gene (hERG) potassium channel, sequence (Q12809 whole entry, looked up): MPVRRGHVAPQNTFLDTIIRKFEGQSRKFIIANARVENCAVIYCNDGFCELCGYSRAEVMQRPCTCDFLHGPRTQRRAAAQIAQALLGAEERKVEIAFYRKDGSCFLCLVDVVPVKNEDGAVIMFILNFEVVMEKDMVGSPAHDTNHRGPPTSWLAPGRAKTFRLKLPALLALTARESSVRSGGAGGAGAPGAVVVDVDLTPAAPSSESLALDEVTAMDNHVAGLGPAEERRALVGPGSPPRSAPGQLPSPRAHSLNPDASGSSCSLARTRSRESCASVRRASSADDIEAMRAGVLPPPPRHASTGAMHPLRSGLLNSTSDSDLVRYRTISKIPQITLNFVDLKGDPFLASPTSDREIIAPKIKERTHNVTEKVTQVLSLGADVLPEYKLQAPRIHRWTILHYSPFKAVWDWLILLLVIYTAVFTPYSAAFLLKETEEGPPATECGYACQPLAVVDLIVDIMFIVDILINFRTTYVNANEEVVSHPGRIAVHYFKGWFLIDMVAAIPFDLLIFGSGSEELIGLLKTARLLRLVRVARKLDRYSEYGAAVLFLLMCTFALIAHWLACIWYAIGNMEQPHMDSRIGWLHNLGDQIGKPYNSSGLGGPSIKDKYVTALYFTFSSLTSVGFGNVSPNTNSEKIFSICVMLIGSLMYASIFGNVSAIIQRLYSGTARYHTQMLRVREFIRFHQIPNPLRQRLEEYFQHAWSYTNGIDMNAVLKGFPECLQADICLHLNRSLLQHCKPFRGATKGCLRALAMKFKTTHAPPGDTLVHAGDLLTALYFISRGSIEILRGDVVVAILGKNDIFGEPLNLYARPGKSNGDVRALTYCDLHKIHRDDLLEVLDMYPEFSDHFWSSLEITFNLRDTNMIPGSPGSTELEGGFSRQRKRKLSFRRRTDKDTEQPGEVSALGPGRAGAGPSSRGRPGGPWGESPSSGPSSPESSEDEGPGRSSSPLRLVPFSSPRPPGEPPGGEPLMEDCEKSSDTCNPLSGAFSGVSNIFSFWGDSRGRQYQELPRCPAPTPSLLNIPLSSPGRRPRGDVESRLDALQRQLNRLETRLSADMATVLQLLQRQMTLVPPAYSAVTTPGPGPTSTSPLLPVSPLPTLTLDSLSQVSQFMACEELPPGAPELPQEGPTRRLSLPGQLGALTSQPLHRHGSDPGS

Row | SMILES | hERG current change (%, negative = inhibition) at 10uM
1 | CCN1CCN(c2cc(C)c3cc(NC(=O)c4ccc(C)c(C)c4)ccc3n2)CC1 | -43.3%
2 | COc1ccc(C2c3ccc(O)cc3Oc3ncn(CC(C)C)c(=N)c32)cc1 (stereo not shown) | -69.8%
3 | O=C(COc1ccccc1)NCC(c1ccco1)N1CCN(c2ccccc2)CC1 (stereo not shown) | -26.6%
4 | Cc1cc(NC(=O)C23CC4CC(CC(C4)C2)C3)n[nH]1 | -0.917%
5 | COCCCNc1nc2ccccc2nc1NS(=O)(=O)c1ccc(C)cc1 | -8.35%
6 | COc1ccccc1NC(=O)CSc1nc2nc(C)cc(C)c2c(=O)[nH]1 | 4.82%
7 | CCc1cc(CNC(=O)c2cccc(OC3CCN(S(C)(=O)=O)CC3)c2)on1 | -70.3%
8 | CC(=O)N1N=C(c2cccc([N+](=O)[O-])c2)OC1c1ccc(Br)cc1 (stereo not shown) | -7.59%
9 | CN(C)CCN(C(=O)c1ccc(Br)s1)c1nc2cc3c(cc2s1)OCCO3.Cl | -4.91%
10 | CN(C)Cc1nc2ccccc2c(=O)n1Cc1nc(-c2cc3ccccc3o2)cs1 | 9.3%
11 | CCN1CCN(c2c(Cl)cccc2NC(=O)c2ccc([N+](=O)[O-])cc2)CC1 | -72%
12 | O=C(CC(Nc1ccccc1)C(=O)O)c1ccccc1 (stereo not shown) | 11.2%
13 | Cc1ccc2[nH]c(=O)c(CC(=O)O)c(-c3ccccc3)c2c1 | 17.7%
14 | O=C(CN(c1cccc(Cl)c1)S(=O)(=O)c1ccc(Cl)cc1)NCc1ccccn1 | -53.1%
15 | COc1ccc(S(=O)(=O)N2CCCC(C(=O)NCCCn3ccnc3)C2)cc1OC (stereo not shown) | 7.83%
16 | COc1ccc(-c2cc(C(=O)c3c(N)n(C)c(=O)n(C)c3=O)c3ccccc3n2)cc1 | -15.5%
17 | Cc1cc(C)cc(-n2c(SC(C)C(=O)NCc3ccc4c(c3)OCO4)nc3ccccc3c2=O)c1 (stereo not shown) | 11.3%
18 | Oc1ccc(-c2sc(Nc3ccccc3)n[n+]2-c2ccc(F)cc2)cc1.[Cl-] | -1.63%
19 | O=C(NC1CCN(Cc2ccccc2)CC1)C1COc2ccccc2O1 (stereo not shown) | -57.5%
20 | CS(=O)(=O)N1CCN(Cc2ccc([N+](=O)[O-])cc2)CC1 | -23.6%
21 | COc1ccc(OCC(NS(=O)(=O)c2ccc(-n3cnnn3)cc2)C(C)C)cc1 (stereo not shown) | -52.2%

Row | SMILES | hERG current change (%, negative = inhibition) at 10uM
22 | COC(=O)c1c(NC(=O)CSc2nnc(-c3cccnc3)n2Cc2ccco2)sc(C)c1C | -59.3%
23 | CCCN(C#N)c1nc(NCC)nc(NC(C)C)n1 | -10.2%
24 | COc1ccc(NC(=O)N2CCC(c3nc4ccccc4[nH]3)CC2)cc1 | 9.26%
25 | CN(C)CCCN(C(=O)c1sc2ccccc2c1Cl)c1nc2c(F)cccc2s1.Cl | -61.9%
26 | CCCNc1c(NS(=O)(=O)c2ccc(C)c(C)c2)c(=O)oc2ccccc12 | -30.6%
27 | O=C(NCCS(=O)(=O)N1CCN(c2ccccc2)CC1)c1ccccc1F | 6.68%
28 | O=C(NCCCN1CCN(Cc2ccccc2Cl)CC1)Nc1ccccc1 | -56.8%
29 | O=C(CN1C(=O)c2ccccc2C1=O)Nc1ccccc1 | -0.118%
30 | COc1ccc(-n2nc3c(N4CCC(C(=O)NC5CCCCC5)CC4)nnc(C)c3c2C)cc1 | -5.39%
31 | COc1ccc(N2CC(NC(=O)N3CCN(C(=O)c4ccco4)CC3)CC2=O)cc1OC (stereo not shown) | 5.5%
32 | Cc1cc(=O)oc2cc(OCC(=O)Nc3ccc(CN4CCOCC4)cc3)ccc12 | 3.15%
33 | CCOC(=O)C1(Cc2ccc(OC)cc2)CCN(S(C)(=O)=O)CC1 | 25.6%
34 | Cn1cnnc1Sc1ccc(C(F)(F)F)cc1[N+](=O)[O-] | 2.45%
35 | CC(=O)Nc1ccc(OS(=O)(=O)c2ccc(Cl)cc2)cc1 | -24.5%
36 | S=C(c1ccccc1)N(c1ccccc1)c1ccccc1 | 7.21%
37 | COc1ccc(C2=CSC3=NCCN23)cc1[N+](=O)[O-] | -26.1%
38 | COc1ccc(/C=N/NC(=O)c2c(C)nc3ccc(Br)cn23)cc1OC | -0.597%
39 | CCc1cc2c(=O)n(Cc3ccco3)c(SCc3c(C)noc3C)nc2s1 | -5.47%
40 | O=C(CNC(=O)c1ccccc1)NCCc1ccc(O)c(O)c1 | 1.15%
41 | CC(=O)N1CCC(N2CCCC(C(=O)c3cccc(Cl)c3)C2)CC1 (stereo not shown) | 5.55%
42 | CCOc1ccc(NC(=NCc2ccc3c(c2)OCO3)SC2CC(=O)N(c3ccc(OCC)cc3)C2=O)cc1 (stereo not shown) | -1.29%

Row | SMILES | hERG current change (%, negative = inhibition) at 10uM
43 | Cc1cc(C)c(CSc2ncc(-c3ccc([N+](=O)[O-])cc3)[nH]2)c(C)c1 | -10.2%
44 | CCOC(=O)CN1CC23C=CC(O2)C(C(=O)NCCc2ccccc2)C3C1=O (stereo not shown) | 6.73%
45 | O=C(Nc1ccc2c(c1)CCC2)c1ccccc1Br | -12.9%
46 | CCOc1ccc(-n2c(-c3ccccc3)nnc2-c2ccccc2)cc1 | -6.7%
47 | COc1cccc(CC2(CO)CCN(S(=O)(=O)N(C)C)CC2)c1 | 11.9%
48 | O=C(CSc1ccc(Cl)cc1)N1CCN(c2ccc(Cl)cc2[N+](=O)[O-])CC1 | -61.5%
49 | CN(C)/C=N/C(=S)Nc1cc(Cl)cc(Cl)c1 | 27.2%
50 | COC(=O)c1ccc(OCC(O)CN(CCO)CCO)cc1 (stereo not shown) | -3.29%
51 | O=C(CCCn1c(SCC(=O)Nc2ccccc2Cl)nc2ccccc2c1=O)NCC1CCCO1 (stereo not shown) | -48.9%
52 | CC(C)N1CCC(N2CCN(Cc3nc4ccccc4s3)CC2CCO)CC1 (stereo not shown) | -33.4%
53 | COC(=O)c1ccc2c(=O)n(Cc3ccc4c(c3)OCO4)c(SCC(=O)N3CCCC3)nc2c1 | -52.4%
54 | COc1cccc(/C=N/NC(=O)CNC(=O)c2ccc3c(c2)OCCO3)c1O | -0.701%
55 | CC(C)C(=O)Nc1nnc(SCC(=O)NC2CC2)s1 | 12.8%
56 | COc1ccc(CC(=O)NC2CC(C)(C)NC(C)(C)C2)cc1OC.Cl | 16.9%
57 | CC(C)[C@H](NC(=O)c1c(F)cccc1F)C(=O)N1CCN(c2ccc(F)cc2)CC1 | -54.2%
58 | O=C(Nc1ccc(S(=O)(=O)NCc2cccnc2)cc1)c1ccco1 | 10.2%
59 | COc1cc(NC(=S)NCCC(c2ccccc2)c2ccccc2)cc(OC)c1 | 3.35%
60 | O=C(NCCCn1ccnc1)c1cccc(Cl)c1 | 0.459%
61 | CC(=O)Nc1ccc(OCCOc2ccc([N+](=O)[O-])cc2)cc1 | 0.991%
